MPTP block = inhibitors of mitochondrial permeability transition pore | isolated mouse mitochondria, Ca2+ swelling absorbance, 30 min | inhibition, % at 10 µM | actives 1.4% (n = 360,000);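 active means inhibition of 50% or more, scaled per plate between neutral and stimulator controls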;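 further: 0% = DMSO wells given calcium and 100% = 1 mM EGTA wells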
CSC inhib = blocks cancer stem cells. inhibition, % at 7.5 µM. actives 1.1% (n = 300,000). cancer stem cell-like cells viability, luminescence. AID 2717; in the data active means inhibition above about 75%; inconclusive means no clear call, values can overlap the other calls; tested in HMLE shEcad cells
NR3A LBD binder = modulates the human NR3A ligand-binding domain; actives 2.5% (n = 340,000); Tm shift relative to glycine control, % at 25 µM; NR3A LBD differential scanning fluorimetry, Tm shift; 0% = protein alone, 100% = glycine-bound protein;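 active means melting temperature shift of at least 10% of the positive control shift, at one fixed dose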
Beta apoptosis = beta cell apoptosis inhibition; protection from apoptosis, % (concentration not given with the values); actives 0.8% (n = 300,000); AID 435005; INS-1E cytokine-induced death, ATP luminescence, 48 h; percent of positive-control rescue, neutral wells zero;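 active means Every replicate reaches about 75%, or at least half do and their mean reaches it too, limit read from the data; inconclusive means At least half of replicates reach the limit but their mean does not; inactive means Under half of replicates reach the limit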;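 further: 0% = cytokine-treated negative control wells and 100% = positive control rescue; higher means more ATP so stronger rescue from cytokine killing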
Gli-Sufu block = blocks Gli-Sufu signaling in a luciferase reporter | Sufu-KO-LIGHT fibroblasts, Gli luciferase reporter luminescence | inhibition, % at 5 µM | actives 0.74% (n = 340,000);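 active means inhibition above about 55%, limit read from the data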;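 further: 0% = DMSO-treated cells and 100% = wells with medium but no cells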
Mdm2 MdmX PPI = human Mdm2/MdmX binding inhibition; AID 485346; SaOS-2 split-luciferase Mdm2/MdmX complementation, luminescence; actives 3% (n = 330,000); inhibition, % at 8 µM;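 active means inhibition of at least 50% at 8 µM in the primary screen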
Mdm2 MdmX conf = confirmation of human Mdm2/MdmX interaction inhibitors; shares compounds with Mdm2 MdmX PPI; Mdm2-MdmX binding, luminescent assay; inhibition, % at 8 µM; actives 55% (n = 10,000); AID 489028; in the data active means inhibition above about 40%
FLuc counter = full-length luciferase inhibition in Mdm2/MdmX counter-screen | shares compounds with Mdm2 MdmX PPI | SaOS-2 full-length luciferase counterscreen, luminescence | inhibition, % at 8 µM | actives 77% (n = 6,200);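 active means mean inhibition at 8 µM reaching about 37%, which flags the compound as non-specific, limit read from the data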;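 further: p53-null SaOS-2 cells with luciferase driven by a doxycycline-inducible promoter; compound on cells about two nights before reading with doxycycline added after day one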
The depositor's hits bear a star; ? = inconclusive; . = no result given. Most compounds without a hit are left out; they make up all but 6.6% or so of the library.

SMILES	MPTP block	CSC inhib	NR3A LBD binder	Beta apoptosis	Gli-Sufu block	Mdm2 MdmX PPI	Mdm2 MdmX conf	FLuc counter
CCCC[C@@H]1C=C(C(=O)O)[C@H](c2ccc(Cl)c(Cl)c2)N1S(=O)(=O)c1ccc(C)cc1	1.4	.	-8.5	-3.6	-8.3	3.0	.	.
COc1ccc(-c2cc3c(=O)n(CC(=O)NCc4ccc(C)cc4)ncn3n2)cc1	-1.0	13.1	-6.5	17.5	-6.0	94.8*	-8.2	.
COc1ccc2c(c1)C(=O)[C@H](O)[C@@H](c1ccc(OC)c(Br)c1)O2	.	108.3*	2.3	109.4*	10.0	70.7*	-6.4	.
Cc1ccc(/C=C/c2nc3ccccc3s2)s1	-0.3	5.7	-28.8	7.2	-46.6	7.6	.	.
COC(=O)c1ccc2c(c1)C(C)(C)C(/C=C/c1ccc(OC)c(OC)c1OC)=[N+]2C	-5.4	-2.6	3.6	107.3*	5.3	100.6*	78.2*	51.3*
O=C(NCC1CCCCC1)c1ccc2sc([C@H]3C[C@H](O)[C@@H](CO)O3)nc2c1	1.2	.	.	.	.	.	.	.
O=C(CN1C(=O)C(=O)N(C2CCCC2)C1=O)Nc1ccc(Cl)cc1C(F)(F)F	-2.3	-3.9	-1.4	-3.2	3.1	11.8	.	.
O=C(CSc1nc(-c2ccco2)cc(C(F)(F)F)n1)Nc1ccc2c(c1)CCC2	2.2	51.3	1.8	0.1	3.5	51.9*	60.8*	44.5*
Cc1ccc2nc(-c3ccccc3)nc(SC(C)C(=O)NCc3cccs3)c2c1 (stereo not given)	.	3.6	.	15.4	.	62.9*	-10.1	.
COc1cc(CNc2ccc(N3CCCC3)cc2)cc(Cl)c1OC	4.6	50.8	0.0	62.6	0.3	40.7	.	.
CCOc1ccc(N2C(=O)CC(N3CCN(C4CCc5ccccc5C4)CC3)C2=O)cc1 (stereo not given)	1.0	0.1	0.6	0.2	-6.3	28.3	.	.
C=CCN(CC=C)CC(=O)Nn1c(C)ccc1C	-0.3	.	-0.6	.	4.0	.	.	.
C=CCn1c(SCC(=O)Nc2cc(C)on2)nc2sc(C)c(C)c2c1=O	-0.5	-7.8	20.8*	4.4	-24.2	51.1*	19.4	.
Cc1ccc(SC[C@H](c2ccccc2)N2CCN(CC(C)C)CCC2=O)cc1	0.3	.	0.5	.	35.6	1.6	.	.
CCOc1ccccc1OCCC(=O)Nc1ccc(F)c(Cl)c1	1.6	9.5	-2.8	-7.1	8.3	-5.2	.	.
COc1cccc(C(C[N+](=O)[O-])c2c(C)[nH]n(-c3ccccc3)c2=O)c1 (stereo not given)	0.6	-12.2	3.2	6.0	1.0	65.2*	25.4	.
COc1ccc(OCC(=O)Nc2ccccc2N2CCN(C)CC2)cc1	0.0	1.4	-1.3	-2.7	0.8	0.8	.	.
Cc1c(C=O)c(C=O)c(C)n1Cc1ccccc1	1.1	44.1	-1.0	.	17.4	85.9*	86.2*	30.8
COc1ccc(NC(=O)CSc2ncnc3c2sc2ccccc23)c(OC)c1	2.8	40.8	15.5*	7.9	3.7	88.3*	16.2	.
O=C(NC(=S)Nc1ccccc1)C1CCCCC1	-0.7	9.3	0.3	-0.7	-16.2	-9.2	.	.
CCn1c(NC(=O)c2ccc(COc3ccc(C)cc3[N+](=O)[O-])o2)nc2ccccc21	-1.5	30.0	-8.4	20.8	1.1	59.1*	41.5*	93.6*
CCOc1ccc(C(=O)NC(=S)Nc2ccc(NC(=O)CC)cc2)cc1[N+](=O)[O-]	1.1	-13.2	7.6	-2.7	3.5	8.3	.	.
Cc1ccc(NC(=O)c2snc3ccc(Cl)cc23)cc1C	33.2	-0.9	6.1	-0.8	-12.7	-13.9	.	.
CCN(CC)c1ccc(/C=N/Nc2nc3ccccc3[nH]2)c(O)c1	3.1	101.1*	-0.7	122.1*	2.1	58.5*	74.2*	39.6*
C=CCC[C@H](Cc1ccc(F)cc1)C(=O)OC[C@@H](Cc1c[nH]c2ccccc12)NC(=O)[C@H](CC=C)CC(=O)NCCO	0.1	6.4	-5.8	-6.0	-11.5	6.0	.	.
SMILES	MPTP block	CSC inhib	NR3A LBD binder	Beta apoptosis	Gli-Sufu block	Mdm2 MdmX PPI	Mdm2 MdmX conf	FLuc counter
COC(=O)c1ccc(=O)n(CC(=O)c2ccc(Cl)cc2)c1	-1.1	-10.4	-0.2	1.6	0.7	2.8	.	.
CCOC(=O)c1cnn(CCOC(=O)c2ccccc2)c1NC(=O)c1ccccc1	-0.1	3.7	-9.7	1.3	2.6	17.6	.	.
CN(Cc1ccccc1)c1ncnc2ccc(Br)cc12	11.5	-6.7	-0.6	-5.9	-1.9	57.3*	48.8*	38.6*
O=C(Nc1ccc(Cl)c([N+](=O)[O-])c1)Nc1nc2ccccc2s1	.	81.0*	.	6.0	.	84.7*	39.6	84.5*
O=C(C[C@H]1C(=O)N(C2CCCCC2)C[C@@H]1c1ccccc1)Nc1ccc(Br)cc1	-0.1	.	.	.	.	.	.	.
COc1cc(C=O)ccc1OCC(=O)Nc1ccc2c(c1)OCO2	-0.8	-11.7	-1.2	-7.8	2.6	-16.4	.	.
Cc1cccc(/C=C2\Sc3ccc(C(=O)N4CCCCC4)cc3N(C)C2=O)c1	-0.7	47.9	0.2	11.0	8.2	45.3	.	.
COc1ccccc1N(CC(=O)Nc1cccc(C(F)(F)F)c1)S(C)(=O)=O	0.5	-1.7	0.4	.	-2.2	-7.3	.	.
COc1cc(C(=O)N/N=C(\C)c2ccccn2)cc(OC)c1OC	-1.8	63.9	-0.3	82.8*	49.9	76.7*	24.6	.
Cc1cccc(NC(c2ccc(C)s2)c2ccc3ccc(C)nc3c2O)n1 (stereo not given)	0.3	.	-2.4	.	6.4	97.9*	60.8*	23.7
Nc1cc(=O)[nH]c(SCC(=O)Nc2cc(S(=O)(=O)N3CCCCCC3)ccc2Cl)n1	4.0	-12.8	-1.7	-4.5	-14.1	34.0	.	.
C=CC(=O)N=c1sc2ccccc2n1-c1ccccc1	0.1	47.6	-2.1	.	1.4	82.3*	80.3*	37.1*
Cc1ccc(-c2c[nH]c(=S)n2-c2ccccc2F)cc1	-1.8	.	-0.8	-0.8	-1.0	-4.3	.	.
Brc1ccc2c(c1)OCCOCCOc1cc(Br)ccc1OCCOCCOCCO2	8.2	6.3	0.5	19.2	22.8	74.0*	39.5	59.7*
C=CCn1cnc2c(c1=O)c1nc3ccccc3nc1n2/N=C/c1cccc(OC)c1OC	1.4	32.8	-1.5	2.2	11.7	59.3*	31.2	.
O=C(C[C@H]1C[C@H](C(=O)N2CCCCC2)[C@@]2(CCc3ccccc3)c3[nH]c4ccc(Cl)cc4c3CCN2C1=O)NCCC1=CCCCC1	2.1	.	-0.2	.	3.3	77.4*	25.4	.
O=C1c2ccccc2S(=O)(=O)N1Cc1nc2ccccc2s1	1.6	-2.3	0.8	-3.2	-8.1	90.1*	87.3*	32.9
Cc1cccc(NC(=S)N/N=C/c2ccc([N+](=O)[O-])s2)c1	6.2	125.5*	5.6	102.5*	2.4	67.1*	18.2	.
